SW480 rerep – induces DNA re-replication in SW480 colon adenocarcinoma cells. SW480 DNA re-replication, Hoechst DNA content imaging, 48 h. Potency, µM (series often up to 46.1 µM), actives largely listed as activators. actives 1.8% (n = 340,000). AID 624297; also: nearly all actives have a fitted effect of over 55% in size
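SW480 cells exposed to compounds for 48 hr at 37 C, 5% CO2, then Hoechst-stained 40 min. Nuclear DNA content imaged by fluorescence scanning (405 nm excitation, 500-530 nm emission); re-replication scored as increased high-intensity nuclei.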
KB-3-1 cytotox – kills parental KB-3-1 adenocarcinoma cells; KB-3-1 viability, CellTiter-Glo ATP luminescence, 72 h; actives 1.4% (n = 400,000); Potency, µM (top dose mostly 46.1 µM), actives largely listed as cytotoxic; also: nearly all actives have a fitted effect of over 60% in size
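Parental KB-3-1 viability, qHTS format: 72 h compound exposure, 37 °C; CellTiter-Glo; media-only wells and DMSO plates as controls; concentration-effect fits on corrected data.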
KB-V1 cytotox – kills drug-selected multidrug resistant KB-V1 cells. Potency, µM (highest dose often 46.1 µM), actives largely listed as cytotoxic. KB-V1 MDR cells viability, CellTiter-Glo, 72 h. actives 3.4% (n = 400,000). AID 1347076; also: nearly all actives have a fitted effect of over 60% in size
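Cytotoxicity via CellTiter-Glo luminescence after 72 h compound exposure at 37 degrees C. Cells: drug-selected KB-V1 line, DMEM phenol-red free plus 10% FBS. Compounds tested at multiple concentrations; normalized data fitted to concentration-effect curves.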
MCF10A rerep – inducers of DNA re-replication in MCF 10A breast cells; MCF 10A DNA re-replication, Hoechst nuclear intensity, 48 h; Potency, µM (top dose mostly 46.1 µM), usual class: activators; actives 2.9% (n = 350,000); AID 624296; also: nearly all actives have a fitted effect of over 50% in size
HT1080 IDH1KD tx – HT-1080 IDH1 knockdown cell toxicity (counter line); HT-1080 IDH1 knockdown viability, ATP luminescence, 48 h; Potency, µM (doses to about 46.1 µM), actives largely listed as cytotoxic; AID 686971; actives 2% (n = 360,000)
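% activity derives from luminescence (CellTiter-Glo), normalised to DMSO and no-cell wells. HT-1080-IDH1KD cells, 750/well, had 48 h compound exposure at 37 °C.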
HT1080-NT tox – kills 2HG-producing HT-1080-NT fibrosarcoma cells; HT-1080-NT fibrosarcoma viability, CellTiter-Glo ATP luminescence, 48 h; Potency, µM (doses to about 46.1 µM), most hits filed as cytotoxic; actives 1.6% (n = 360,000);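 also: NT is the 2HG producing partner of a matched IDH1 knockdown line; nearly all actives have a fitted effect of over 55% in size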
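Viability of the 2HG-overproducing fibrosarcoma line after 48 hours of compound exposure at 37 degrees C was determined by luminescence with CellTiter-Glo, and concentration-effect curves were then fitted and categorized.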
Large screens that a line does not name were inactive; ! = not active in a repeat. The list is not random: actives were taken first. Their share in the collection is about 7.9%. Calls follow the shape of the dose curve; as a rule, active = well fitted curve in the direction sought with a large enough effect; inconclusive = small, poorly fitted or top-dose-only effect, or another doubt; inactive = no such curve, though single readings can be large; an effect the other way counts as inactive or inconclusive.

O=C(NNc1ccccc1C(F)(F)F)c1sccc1Cl	none (no result: SW480 rerep, KB-3-1 cytotox, KB-V1 cytotox, MCF10A rerep)
CC(C)Cn1cc(C(=O)NCCCN2CCCC2=O)c2c3ccccc3n(C)c2c1=O	KB-V1 cytotox 5.8µM
C[C@H](NC(=O)c1nc[nH]c1C(=O)NCCCCCNC(=O)OC(C)(C)C)C(=O)OC(C)(C)C	KB-V1 cytotox 23µM
CC1(C(=O)Nc2ccc3ccccc3c2)CCC(=O)N1CCOc1ccccc1 (centres undefined)	none (no result: SW480 rerep, MCF10A rerep)
COc1ccc(C)cc1S(=O)(=O)N(C)CC(=O)N1CCCC1	SW480 rerep 2.3µM
CCOc1ccc(NC(=O)CCc2nc3cccnc3n2Cc2ccc(OC)cc2)cc1	none (no result: SW480 rerep, MCF10A rerep, HT1080 IDH1KD tx, HT1080-NT tox)
CN(C)/C=N/c1c(C#N)cnn1-c1ccccc1	MCF10A rerep inconclusive
CCOc1ccc(CNC(=O)CN2C(=O)CSc3c2c(C)nn3-c2ccccc2)cc1	none (no result: SW480 rerep, MCF10A rerep, HT1080 IDH1KD tx, HT1080-NT tox)
COc1ccc(CCNC(c2ccc(F)cc2)c2nnc(-c3ccccc3Cl)o2)cc1OC (centres undefined)	KB-V1 cytotox inconclusive (no result: SW480 rerep, MCF10A rerep, HT1080 IDH1KD tx, HT1080-NT tox)
COc1cc(OC)cc(C(=O)NCC(=O)Nc2ccc(-c3ccccc3)cc2)c1	SW480 rerep 8.2µM, KB-3-1 cytotox inconclusive, MCF10A rerep 4.6µM, HT1080 IDH1KD tx 5.8µM, HT1080-NT tox 2.9µM
O=S(=O)(c1ccccc1)c1nc(-c2cccs2)oc1SCc1ccccc1F	none (no result: SW480 rerep, MCF10A rerep, HT1080 IDH1KD tx, HT1080-NT tox)
COc1cccc(-c2cnc3c(NC=O)cc(-c4ccccc4Oc4ccccc4)cn23)c1	KB-3-1 cytotox inconclusive, KB-V1 cytotox 21µM, HT1080 IDH1KD tx inconclusive, HT1080-NT tox inconclusive (no result: SW480 rerep, MCF10A rerep)
COc1ccc(CNC(=O)CN2C(=O)CC(c3ccc(C)c(C)c3)=Nc3ccccc32)cc1	none (no result: SW480 rerep, MCF10A rerep, HT1080 IDH1KD tx, HT1080-NT tox)
Cc1ccc(S(=O)(=O)/N=C2\C(=O)c3ccccc3C([O-])=C2n2cc[n+](CCC(C)C)c2)cc1	KB-V1 cytotox inconclusive, HT1080 IDH1KD tx 10µM, HT1080-NT tox inconclusive
CCC(CC)C(=O)N(C)c1c(C)nc2c(OCc3cc(Cl)cc(Cl)c3)cccn12	KB-V1 cytotox inconclusive, HT1080 IDH1KD tx inconclusive, HT1080-NT tox inconclusive (no result: SW480 rerep, MCF10A rerep)
Cc1ccc(C)c(-n2c(-c3csc(C)c3)n[nH]c2=S)c1	SW480 rerep inconclusive, KB-V1 cytotox 18µM, HT1080 IDH1KD tx 10µM, HT1080-NT tox inconclusive
CC(=O)c1sc(N/N=C\c2ccccc2O)nc1C	SW480 rerep inconclusive, KB-3-1 cytotox inconclusive, MCF10A rerep 16.4µM, HT1080 IDH1KD tx inconclusive, HT1080-NT tox inconclusive
COc1cc(/C=C/C(=O)Nc2nnc(C(C)(C)C)s2)cc(OC)c1OC	KB-V1 cytotox inconclusive
COC(=O)c1ccccc1NC1=C/C(=N\S(=O)(=O)c2cccs2)c2ccccc2C1=O	SW480 rerep 4.6µM, KB-3-1 cytotox inconclusive, KB-V1 cytotox 18µM!, MCF10A rerep 18µM, HT1080 IDH1KD tx 6.3µM, HT1080-NT tox 21µM
O=C(N/N=C/c1ccccn1)c1ccc(Cl)cc1	SW480 rerep 4.1µM, MCF10A rerep inconclusive, HT1080 IDH1KD tx inconclusive
NNC(=O)c1sc(-c2ccccc2)cc1N	KB-V1 cytotox inconclusive, MCF10A rerep 21µM
COC(=O)c1c(NC(=O)C2COc3ccccc3O2)sc2c1CCN(C(=O)OC)C2 (centres undefined)	KB-V1 cytotox inconclusive (no result: SW480 rerep, MCF10A rerep)
COc1ccccc1N1CCN(C(=O)CN2C(=O)COc3ccc(S(=O)(=O)N4CCCC4)cc32)CC1	KB-V1 cytotox inconclusive (no result: SW480 rerep, MCF10A rerep, HT1080 IDH1KD tx, HT1080-NT tox)
N=C1C(c2nc3ccccc3s2)=C(O)CN1Cc1ccccc1	SW480 rerep inconclusive, KB-3-1 cytotox 4.1µM, KB-V1 cytotox inconclusive, MCF10A rerep 5.2µM, HT1080 IDH1KD tx inconclusive, HT1080-NT tox inconclusive
O=C(COc1ccc(Br)cc1Cl)NC1CCCCC1	KB-3-1 cytotox inconclusive, KB-V1 cytotox 18µM
Cc1sc2ncn(CC(=O)Nc3ccc(C(C)C)cc3)c(=O)c2c1S(=O)(=O)N1CCN(c2ncccn2)CC1	none (no result: SW480 rerep, MCF10A rerep, HT1080 IDH1KD tx, HT1080-NT tox)

Screening results deposited in PubChem by National Center for Advancing Translational Sciences (NCATS).
